The values that follow come from PubChem BioAssay (NCATS).

The nature of assay [1]: qHTS Assay for Identification of Small Molecule Agonists for Thrombopoietin (TPO) Signaling Pathway (AID 917). Summed up: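 Luminescence from a Glycoprotein IIb promoter–driven luciferase reporter served as read-out in murine Ba/F3 cells carrying the human TPO receptor. Cells, deprived of IL-3 overnight, received compounds with 26 pM TPO and were incubated 24 hrs at 37 C.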

Assay [2] has as its target Muscarinic acetylcholine receptor M1 (Rattus norvegicus) (UniProt P08482). In words: qHTS Assay for Antagonists of Acetylcholine Muscarinic M1 Receptor: Kinetic Measurement of Intracellular Calcium Response (AID 943). Also: nearly all actives have a fitted effect of over 75% in size. Also: potency is read from the fitted curve at half-maximal effect. Put shortly: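 CHO cells expressing rat M1 receptor, Fluo-4 loaded, preincubated 10 min with compound, then stimulated with EC80 carbachol (100 nM final). Kinetic calcium fluorescence over 4 min; response taken as peak over basal signal.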

Assay [3] shares this target. Put plainly: qHTS Assay for Antagonists of Acetylcholine Muscarinic M1 Receptor: Measurement of IP-One Response (AID 944). Also: nearly all actives have a fitted effect of over 75% in size. Also: potency is read from the fitted curve at half-maximal effect. Summed up: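 CHO cells stably expressing rat M1, pretreated 10 min with compound, then stimulated 30 min with carbachol at EC80 (200 nM) in LiCl-containing buffer pH 7.4; IP1 accumulation read by HTRF competition (665/620 nm).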
On the technique in general: qHTS replaces the single test concentration by a dilution series.

Assay [4] addresses Pyruvate kinase (Leishmania mexicana) (UniProt Q27686). In words: qHTS Validation Assay for Inhibitors of Leishmania Mexicana Pyruvate Kinase (AID 945). Also: potency is read from the fitted curve at half-maximal effect. Put shortly: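 An endpoint luciferase assay: 0.2 nM LmPYK E451W turns over 0.5 mM PEP with 0.1 mM ADP for 1 h at room temperature, pH 7.2, before PKLight addition. Values are normalized to DMSO-only wells.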
Assay [5] in a line: qHTS Assay for Identification of Small Molecule Antagonists for Thrombopoietin (TPO) Signaling Pathway (AID 918). Also: potency is read from the fitted curve at half-maximal effect; nearly all actives have a fitted effect of over 60% in size. The following applies: TPO-dependent cell signaling reporter, antagonist mode. Put shortly: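 Murine Ba/F3 cells expressing human TPO receptor and a Glycoprotein IIb promoter-luciferase reporter, IL-3-starved overnight, treated with compound plus TPO at EC50 (26 pM final). After 24 h at 37 C, luminescence read to detect inhibitors.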

A short description of assay [6]: Cell Viability - LYMP1-002 - Assay at 16 hr (AID 948). Also: potency is read from the fitted curve at half-maximal effect. Put shortly: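 Seed 2500 LYMP1-002 cells per well in complete medium and hold 5 hr at 37 C. Add compound across a concentration series and incubate 16 hr at 37 C. Add CellTiter-Glo, wait 30 min at room temperature, read luminescence.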
A short description of assay [7]: MultiTox-Fluor Cytotoxicity Assay - LYMP1-001 - Dead Cells (AID 946).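 Also: cells exposed to compound for 16 h.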 Also: potency is read from the fitted curve at half-maximal effect. Summed up:
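LYMP1-001 lymphoblastoid cells (2500/well) treated 16 h at 37 C. Dead-cell protease cleavage of bis-AAF-R110 read at Ex/Em 485/520. Normalized to DMSO and 15 uM tetraoctylammonium bromide; AC50 from Hill fits.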

Several values for one entry are separate records, joined by “and”; a condition that tells them apart may be missing. Identical values can stand only once. Records with an inconclusive call do not appear. Some compounds were tested as several samples or in several runs, with calls that do not always agree. Activity calls are given as the source filed them. Calls follow the shape of the dose curve; as a rule, active = well fitted curve in the direction sought with a large enough effect; inconclusive = small, poorly fitted or top-dose-only effect, or another doubt; inactive = no such curve, though single readings can be large; an effect the other way counts as inactive or inconclusive.

Chain of Pyruvate kinase (Leishmania mexicana) (Q27686 2-499 E452W): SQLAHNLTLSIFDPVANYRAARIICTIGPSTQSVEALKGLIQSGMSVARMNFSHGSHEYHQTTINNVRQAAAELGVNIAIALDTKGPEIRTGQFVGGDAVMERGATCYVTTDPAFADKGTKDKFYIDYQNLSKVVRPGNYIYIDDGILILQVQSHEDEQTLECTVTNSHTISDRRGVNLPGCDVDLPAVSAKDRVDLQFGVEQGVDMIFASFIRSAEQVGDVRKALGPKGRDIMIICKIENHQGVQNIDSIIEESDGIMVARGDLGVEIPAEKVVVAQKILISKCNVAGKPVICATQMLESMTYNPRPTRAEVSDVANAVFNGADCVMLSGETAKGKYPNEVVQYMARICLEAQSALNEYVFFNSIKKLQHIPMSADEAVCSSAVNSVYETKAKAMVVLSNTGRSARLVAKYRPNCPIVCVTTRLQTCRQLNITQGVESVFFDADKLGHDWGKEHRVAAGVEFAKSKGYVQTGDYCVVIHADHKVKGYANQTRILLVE
Chain of Muscarinic acetylcholine receptor M1 (Rattus norvegicus) (P08482 whole entry, looked up): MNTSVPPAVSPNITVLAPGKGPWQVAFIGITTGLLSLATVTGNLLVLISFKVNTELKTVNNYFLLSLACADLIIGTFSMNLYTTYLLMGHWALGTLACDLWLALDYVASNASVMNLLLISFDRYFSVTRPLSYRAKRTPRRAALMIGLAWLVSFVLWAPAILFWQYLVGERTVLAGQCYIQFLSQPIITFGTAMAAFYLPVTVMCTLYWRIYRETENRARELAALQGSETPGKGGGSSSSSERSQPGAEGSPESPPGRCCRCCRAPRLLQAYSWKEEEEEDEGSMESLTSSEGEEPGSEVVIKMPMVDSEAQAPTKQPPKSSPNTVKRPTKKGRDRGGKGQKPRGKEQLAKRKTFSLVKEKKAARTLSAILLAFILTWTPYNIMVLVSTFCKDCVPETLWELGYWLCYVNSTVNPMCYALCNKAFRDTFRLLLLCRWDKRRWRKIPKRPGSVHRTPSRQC

Take `COc1ccc2[nH]c3c(c2c1)CCNC3`: the Potency result in assay [1], in assay [2], in assay [3] and in assay [4] was “inactive” throughout.
As to `CCCN(CCC)CCc1c[nH]c2ccc(C(N)=O)cc12`, the Potency result in assay [1] and in assay [4] was “inactive” in each case.
On to `Clc1ccc(N2C[C@H]3CC[C@@H](C2)N3)nn1`, for which the Potency entry in assay [1] and in assay [4] was “inactive” each time.
For `CCN(CCCl)Cc1ccccc1Br`, the Potency entry in assay [1] and in assay [4] was “inactive” each time.
As for `CCCN(CCC)C1Cc2cc(OC)c(OC)cc2C1`, the Potency entry in assay [1] and in assay [4] was “inactive” each time. The figures for the Potency in assay [2] and in assay [3] were 1.26 µM (active) and 2.51 µM (active), respectively.
`CC(=O)NBr`: the Potency result in assay [1], in assay [3] and in assay [4] was “inactive” in each case.
Take `NC(=O)c1cc(N2CC2)c([N+](=O)[O-])cc1[N+](=O)[O-]`: the Potency result in assay [1], in assay [2], in assay [3] and in assay [4] was “inactive” each time.
Take `NC(=O)COc1c(F)cc(SCCNS(=O)(=O)c2ccccc2)cc1F`: the Potency result in assay [1] and in assay [4] was “inactive” throughout.
For the molecule `c1ccc2cc(CC3=NCCN3)ccc2c1`, the Potency entry in assay [1] and in assay [4] was “inactive” each time.
`CNC(=O)OCC[N+](C)(C)C`: the Potency entry in assay [1], in assay [2], in assay [3] and in assay [4] was “inactive” each time.
As for `OCc1cnc[nH]1`, the Potency result in assay [1], in assay [2], in assay [3] and in assay [4] was “inactive” throughout.
With `CCCN(CCC)CCc1ccc(O)c(O)c1`, the Potency entry in assay [1], in assay [3] and in assay [4] was “inactive” throughout.
Take `Cc1sc2ccccc2c1CC1=NCCN1`: the Potency entry in assay [1], in assay [2], in assay [3] and in assay [4] was “inactive” in each case.
As for `CN1CCc2cccc(Cl)c2CC1`, the Potency entry in assay [1] and in assay [4] was “inactive” each time.
On to `C[C@H](N)CN1CCc2ccc(Br)cc21`, for which the Potency result in assay [1] and in assay [4] was “inactive” in each case.
Regarding `C[N+](C)(C)CC#CCN1CCCC1=O`, the Potency entry in assay [1], in assay [2], in assay [3] and in assay [4] was “inactive” throughout.
For `CCCN(CCC)[C@@H]1CCc2cccc(O)c2C1`, the Potency entry in assay [1] and in assay [4] was “inactive” in each case. For the same molecule, the Potency in assay [2] was 3.98 µM (active) and inactive; in assay [3], 7.08 µM (active) and inactive.
As to `COc1ccc2c(c1)/C(=C/c1cnc[nH]1)C(=O)N2`, in assay [5], the Potency is 10 µM (active). The Potency result in assay [2] and in assay [4] was “inactive” in each case.
Consider `C[C@@H]1[C@@H]2Cc3ccc(O)cc3[C@@]1(C)CCN2CC1CC1`, for which the Potency entry in assay [1] and in assay [4] was “inactive” throughout. Further, the values for the Potency in assay [2] and in assay [3] were 14.1 µM (active) and 15.8 µM (active), respectively.
`NCCc1c[nH]c2ccc(C(N)=O)cc12`: the Potency entry in assay [1], in assay [3] and in assay [4] was “inactive” throughout.
With `NC(=O)CI`, the Potency in assay [5] is 3.16 µM (active). Moreover, the Potency result in assay [2] and in assay [4] was “inactive” in each case.
For the molecule `CP(=O)(O)C1=CCNCC1`, the Potency result in assay [1], in assay [2], in assay [3] and in assay [4] was “inactive” in each case.
`CCCn1c(=O)c2[nH]c(C3CCCC3)nc2n(CCCOC(=O)c2ccc(S(=O)(=O)F)cc2)c1=O`: the Potency result in assay [1] and in assay [4] was “inactive” each time. For the same molecule, the Potency in assay [2] was 5.01 µM (active).
For `CCCN(CCC)[C@H]1CCc2c(F)ccc(O)c2C1`, the Potency entry in assay [1] and in assay [4] was “inactive” each time. In addition, the Potency in assay [2] was 6.31 µM (active); in assay [3], 8.91 µM (active).
`NNC(=O)c1ccc(O)cc1`: the Potency entry in assay [1], in assay [2] and in assay [4] was “inactive” in each case.
As to `CC(C)Nc1ccc(Nc2ccccc2)cc1`, in assay [6], the Potency is 39.8 µM (active).
Take `Oc1cc(Cl)c(Cl)cc1Cl`: the Potency entry in assay [7] and in assay [6] was “inactive” in each case.
Regarding `NNC(N)=O`, the Potency entry in assay [4], in assay [7] and in assay [6] was “inactive” in each case.
Take `S=C=S`: the Potency result in assay [7] and in assay [6] was “inactive” in each case.
On to `ClCC1CO1` (stereo unspecified), for which the Potency entry in assay [7] and in assay [6] was “inactive” throughout.
As to `O=C(O)c1cc[c]([Hg][Cl])cc1`, the Potency result in assay [2] and in assay [3] was “inactive” throughout. The Potency in assay [4] was 3.98 µM (active).
With `C[C@H]1CCC[C@H](O)CCCCCc2cc(O)cc(O)c2C(=O)O1`, the Potency entry in assay [7] and in assay [6] was “inactive” throughout.
Regarding `CN1CCC(c2c[nH]c3ccc(O)cc23)CC1`, the Potency result in assay [4] is “inactive”.
With `C[C@@H]1O[C@H](C[N+](C)(C)C)CS1`, the Potency result in assay [2], in assay [3] and in assay [4] was “inactive” each time.
Turning to `CCCCCCCCOC(=O)c1ccccc1C(=O)OCCCCCCCC`, the Potency result in assay [7] and in assay [6] was “inactive” each time.
As for `CCOC(=O)c1ccccc1C(=O)OCC`, the Potency result in assay [7] and in assay [6] was “inactive” throughout.
Take `ClC=C(Cl)Cl`: the Potency entry in assay [7] and in assay [6] was “inactive” each time.
For the molecule `O=C/C=C/c1ccccc1`, the Potency result in assay [7] and in assay [6] was “inactive” in each case.
Consider `Clc1ccccc1Cl`, for which the Potency result in assay [7] and in assay [6] was “inactive” in each case.
Take `CCCN1CCc2cc(O)cc3c2[C@H]1Cc1ccc(O)c(O)c1-3`: in assay [5], the Potency was 10 µM (active). Moreover, in assay [4], the Potency result is “inactive”.
With `CN1CCc2cc(O)cc3c2[C@H]1Cc1ccc(O)c(O)c1-3`, the Potency in assay [5] is 10 µM (active). Moreover, the Potency entry in assay [4] is “inactive”.
On to `O=C(O)C(Cl)(Cl)Cl`, for which the Potency entry in assay [7] and in assay [6] was “inactive” throughout.
`C[C@H]1CC[C@@H]2[C@@H](C)[C@H]3[C@H](C[C@H]4[C@@H]5CC=C6CC(O[C@@H]7O[C@H](CO)[C@H](O)[C@H](O[C@@H]8O[C@H](CO)[C@@H](O)[C@H](O)[C@H]8O)[C@H]7O[C@H]7O[C@@H](C)[C@H](O)[C@@H](O)[C@H]7O)CC[C@]6(C)[C@H]5CC[C@]34C)N2C1` (stereo partly specified): the Potency in assay [6] is 31.6 µM (active).
Turning to `O=[N+]([O-])c1ccc(F)c([N+](=O)[O-])c1`, the Potency entry in assay [7] and in assay [6] was “inactive” in each case.
On to `N#CC(C#N)=Cc1cc(O)c(O)c(O)c1`, for which the Potency entry in assay [4] is “inactive”.
For the molecule `O=CC=O`, the Potency result in assay [7] and in assay [6] was “inactive” in each case.
`O=[N+]([O-])c1ccccc1`: the Potency result in assay [7] and in assay [6] was “inactive” in each case.
Take `C[N+]1(C)[C@@H]2CC[C@H]1CC(OC(=O)c1c[nH]c3ccccc13)C2` (stereo partly specified): in assay [5], the Potency is 10 µM (active). In addition, in assay [4], the Potency entry is “inactive”.
On to `O=Cc1ccco1`, for which the Potency result in assay [7] and in assay [6] was “inactive” throughout.
`ClC(Cl)(Cl)Cl`: the Potency entry in assay [7] and in assay [6] was “inactive” throughout.
As to `C[C@]12CCC(=O)C[C@@H]1CC[C@@H]1[C@@H]2CC[C@]2(C)[C@@H](O)CC[C@@H]12`, the Potency entry in assay [6] is “inactive”.
With `COC1=CC(=O)O[C@@H](/C=C/c2ccccc2)C1`, the Potency result in assay [7] and in assay [6] was “inactive” in each case.
For the molecule `CCCCCl`, the Potency entry in assay [7] and in assay [6] was “inactive” each time.
On to `[O]=[Cd]`, for which the Potency entry in assay [7] and in assay [6] was “inactive” each time.
For the molecule `CN(N=O)c1cc(O)ccc1O`, the Potency entry in assay [2], in assay [3] and in assay [4] was “inactive” in each case.
With `O=C1C2CC=CCC2C(=O)N1SC(Cl)(Cl)Cl` (stereo unspecified), the Potency in assay [7] was 10 µM (active); in assay [6] it was 7.94 µM (active) and 10 µM (active).
With `[O]=[Cr](=[O])([OH])[O][Cr](=[O])(=[O])[OH]`, the Potency result in assay [7] and in assay [6] was “inactive” in each case.
Take `CC(C)CCON=O`: the Potency result in assay [7] and in assay [6] was “inactive” in each case.
With `C=CCN=C=S`, the Potency result in assay [7] and in assay [6] was “inactive” each time.
